Screening results as filed in PubChem BioAssay.
A selection: hits, their analogues and other compounds. The true share with any hit is near 3.8%.
A549 tox: counter-screen for Nrf2 inhibitors: cytotoxicity in A549 cells; A549 ARE-Fluc cells, CellTiter-Fluor viability, 18-24 h; Potency, µM (highest dose often 46 µM), inactives show at the top dose activity change, negative = cytotoxicity, usual class: inhibitors; 390,000 compounds, 0.16% hits; note: % is set by controls: 0 for no effect and ±100 for the full control effect
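Cytotoxicity counterscreen: CellTiter-Fluor fluorescence was measured in A549 ARE_Fluc cells after 18-24 h of compound exposure in a concentration series. The subsequent BugLite luminescent read reports ARE-luciferase activity.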
Nrf2 block: Nrf2 pathway inhibition; A549 ARE-Fluc reporter, luciferase luminescence, 18-24 h; Potency, µM (top dose mostly 46 µM), for the others: top-dose activity change, negative = inhibition, actives largely listed as inhibitors; 360,000 compounds, 2.1% hits; AID 504444; note: % is set by controls: 0 for no effect and ±100 for the full control effect; nearly all actives have a fitted effect of over 60% in size
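In this cell-based qHTS, ARE-driven firefly luciferase in A549 cells reports Nrf2 activity; the luminescent signal after BugLite lysis is the measured value, with a prior CellTiter-Fluor read for cell health.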
ELG1 DNA repair: blocks ELG1-dependent DNA repair in HEK293T cells. AID 504467. 330,000 compounds, 2.3% hits. Potency, µM (doses to about 46.1 µM), for inactives: top-dose activity change, negative = inhibition, hits mostly inhibitors. HEK293T ELG1-luciferase reporter, luminescence, 16 h; DNA damage induced by 5-fluorouridine; note: % is set by controls: 0 for no effect and ±100 for the full control effect; nearly all actives have a fitted effect of over 55% in size
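5-Fluorouridine DNA damage + compound/DMSO, 2,000 cells/well, 16 h, 37 °C/5% CO2. ONE-Glo, 30 min RT, luminescence. Readout = decrease in reporter signal.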
Nrf2 ARE act: activators of Nrf2 (ARE) signaling. AREc32 ARE-luciferase reporter (MCF7-derived line), luminescence, 24 h. Potency, µM (doses to about 46.1 µM), without a hit: at the highest dose activation, most hits filed as activators. 410,000 compounds, 0.31% hits. AID 624171; note: % of control where 0% means no effect; nearly all actives have a fitted effect of over 65% in size
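Luminescent ARE reporter assay in AREc32_Fluc cells: overnight plating at 37 deg C, 24 hr compound incubation, Steady-Glo added, 30 min RT before reading.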
IDH1 R132H inh: human IDH1 R132H inhibition; 390,000 compounds, 0.093% hits; O75874; IDH1-R132H enzyme, NADPH consumption, diaphorase/resazurin fluorescence; AID 602179; Potency, µM (titrated, usually from 76.6 µM), inactives show at the highest dose activity change, negative = inhibition, usual class: inhibitors; note: % is set by controls: 0 for no effect and ±100 for the full control effect; nearly all actives have a fitted effect of over 65% in size
Target sequence (O75874 whole entry R132H, stated change not applied): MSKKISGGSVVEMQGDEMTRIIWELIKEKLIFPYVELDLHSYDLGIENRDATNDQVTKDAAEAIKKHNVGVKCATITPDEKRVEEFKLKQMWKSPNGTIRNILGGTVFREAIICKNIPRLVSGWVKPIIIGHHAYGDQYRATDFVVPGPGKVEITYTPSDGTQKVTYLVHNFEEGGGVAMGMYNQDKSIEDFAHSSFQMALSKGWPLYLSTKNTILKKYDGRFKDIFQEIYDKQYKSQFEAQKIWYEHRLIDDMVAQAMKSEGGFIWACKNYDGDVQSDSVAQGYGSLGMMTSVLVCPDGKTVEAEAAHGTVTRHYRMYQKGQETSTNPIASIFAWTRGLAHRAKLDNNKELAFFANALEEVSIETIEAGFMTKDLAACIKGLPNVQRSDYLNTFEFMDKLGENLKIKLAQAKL
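IDH1-R132H (0.5 ug/mL) preincubated 30 min with compound, then NADPH (0.016 mM) and alpha-KG (2 mM) added; 80 min at RT, pH 7.5. Remaining NADPH coupled via diaphorase/resazurin to fluorescence (540/590 nm); concentration-response curves normalized to no-enzyme control.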
* = called active by the depositor; ? = inconclusive; / = no result shown; [ ] = remark or other dose. Calls come from the whole dose curve; as a rule, active = well fitted curve in the direction sought with a large enough effect; inconclusive = small, poorly fitted or top-dose-only effect, or another doubt; inactive = no such curve, though single readings can be large; an effect the other way counts as inactive or inconclusive. Potency is the fitted concentration of half-maximal effect.

SMILES	A549 tox	Nrf2 block	ELG1 DNA repair	Nrf2 ARE act	IDH1 R132H inh
COc1cc(OC)c(NC(=O)CSc2nccn2C)cc1Cl	-3%	?	/	2%	0%
Fc1ccc(NCc2nnc(SCc3nnc(-c4ccccc4)o3)n2Cc2ccccc2)cc1	-18%	?	16µM*	-1%	-7%
Brc1ccc(-c2csc3[n+]2CCCCC3)cc1	-9%	16µM*	?	2%	0%
Cc1ccc(S(=O)(=O)Nc2ccc3nc(C)sc3c2)cc1	-5%	15µM*	-3%	3%	6%
Cc1ccccc1NC(=S)NC(=O)/C=C/c1ccco1	-26%	?	-6%	18µM*	5%
COc1ccc(CC(=O)Nc2ccc3nc(Nc4cccc(Cl)c4)cc(C)c3c2)cc1OC	-8%	16µM*	/	0%	7%
Cc1sc2nc(-c3ccccn3)[nH]c(=O)c2c1-c1ccccc1	-9%	12µM*	-18%	5%	-14%
N#Cc1sc2nc3c(c(-c4ccco4)c2c1N)CCCC3	2%	?	0%	0%	1%
CC(C)OC(=O)c1cn(-c2ccccc2)nc1-c1ccc2c(c1)OCCO2	-6%	?	23µM*	0%	5%
N#C/C(=C1/C(=O)Nc2ccc(Br)cc21)c1ccccn1	1%	?	2%	?	3%
COc1ccc(C(=O)Nc2ccc(N3CCN(C(=O)c4cccs4)CC3)cc2)cc1Br	6%	?	13µM*	1%	6%
Cc1nnc(SCC(=O)N2CC(=O)Nc3ccccc32)s1	5%	0%	-8%	-1%	-3%
Cc1ccc(Cn2ncc3c(N4CCN(c5ccccc5C)CC4)ncnc32)cc1	?	21µM*	?	-1%	8%
CCn1cc(S(=O)(=O)N2CCN(c3ccc(Cl)cc3)CC2)cn1	-14%	12µM*	-8%	0%	9%
CCC(C(=O)NC1CCCC1)N(Cc1cccs1)C(=O)Cn1nnc(-c2ccc(OC)c(OC)c2)n1 (stereo not given)	-3%	?	18µM*	1%	-3%
Cc1ccc(NS(=O)(=O)c2cc3c(cc2-c2ccccc2)NC(=O)CO3)cc1C	3%	2%	/	/	/
COc1ccc(OCc2cc(C3Nc4ccccc4C(=O)N3Cc3ccccc3)ccc2OC)cc1 (stereo not given)	-5%	-25%	/	/	/
Cc1ccc2nc(SC(C)C(=O)NC3CCCC3)[nH]c2c1 (stereo not given)	-4%	-15%	-13%	1%	-4%
CCc1cccc(NC(=O)c2ccc(CNS(=O)(=O)c3ccc4c(c3)C(C)(C)C(=O)N4C)cc2)c1	-21%	16µM*	/	-1%	2%
COc1ccc(/C=C/C(=O)c2ccc3c4c(cccc24)CC3)cc1OC	-3%	18µM*	?	0%[9.22 µM]	6%
CCOc1cc(C2NN=C(c3ccccc3)S2)ccc1OCc1ccc(F)cc1 (stereo not given)	-2%	?	?	11µM*	5%
COc1cc(/C=N/NC(=O)c2cccnc2)ccc1OC(=O)c1ccco1	3%[1.84 µM]	1%	0%	0%	-1%
Oc1ccc(NCc2ccccc2F)c2cccnc12	-5%	-5%	/	/	/
CCCn1c(N)c(C(=O)CN(C)CC(=O)Nc2cc(C)ccc2C)c(=O)[nH]c1=O	-5%	?	?	0%	2%
COc1ccc(C)cc1S(=O)(=O)n1c([N+](=O)[O-])cnc1C	-6%	6%	11%	-1%	-1%
CN(C)c1nc2c(N)ncnc2n1C1OC(CO)C(O)C1O (stereo not given)	-2%	14%	/	0%	5%
COc1cc2c(cc1OC)CN(CC(=O)Nc1ccccc1C(=O)NC1CC1)CC2	3%	-3%	-10%	0%	3%
CC(=O)c1ccc(-c2cnc3c(NC=O)cc(-c4ccccc4Oc4ccccc4)cn23)cc1	/	/	/	8%	/
CCc1cc2c(=O)c(-c3nc(C)cs3)coc2cc1OC(C)C(=O)NCCO (stereo not given)	-1%	13µM*	?	0%	14%
